Inconclusive results are not listed. Where a call stands in place of a potency, no number is given. Calls of active or inactive are those of the source. Unless noted, calls come from the whole dose curve; as a rule, active = well fitted cell-killing curve with a large enough effect in the repeat runs; inconclusive = weak or mixed curves, or effect the other way; inactive = no such curve, though single readings can be large or run the other way.
Potency is the fitted concentration of half-maximal effect.

Chain of Bile acid receptor (Homo sapiens) (Q96RI1 whole entry, looked up): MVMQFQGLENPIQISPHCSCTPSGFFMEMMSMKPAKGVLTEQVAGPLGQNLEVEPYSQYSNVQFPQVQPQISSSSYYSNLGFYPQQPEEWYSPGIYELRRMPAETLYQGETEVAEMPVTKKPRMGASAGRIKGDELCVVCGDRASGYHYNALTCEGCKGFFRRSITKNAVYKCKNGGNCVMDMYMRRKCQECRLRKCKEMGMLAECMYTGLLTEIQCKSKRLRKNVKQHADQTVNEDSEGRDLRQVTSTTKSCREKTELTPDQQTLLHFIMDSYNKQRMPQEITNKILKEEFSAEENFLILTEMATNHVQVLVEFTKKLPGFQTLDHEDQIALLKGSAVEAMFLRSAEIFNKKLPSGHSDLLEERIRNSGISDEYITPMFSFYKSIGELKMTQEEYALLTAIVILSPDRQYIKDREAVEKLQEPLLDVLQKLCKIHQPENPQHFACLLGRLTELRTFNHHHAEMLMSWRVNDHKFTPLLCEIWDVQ

Tested on in one assay: not listed separately
Briefly: qHTS assay to identify small molecule agonists of the farnesoid-X-receptor (FXR) signaling pathway - cell viability counter screen (AID 743218). Note: nearly all actives have a fitted effect of over 45% in size. The settings on record: FXR-bla HEK293T viability, CellTiter-Glo luminescence, 16 h; series mostly up to 62.6 µM. An outline of the steps:
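HEK 293T FXR-bla cells; 5 h pre-incubation, 16 h compound exposure at 37 C; LiveBLAzer substrate 2 h RT, then CellTiter-Glo 30 min RT, luminescence.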
As to `COS(=O)(=O)C(F)(F)F`, the Potency entry was “inactive”.
Still for that read-out and setting: the result for `CC(C)C[C@H]1C(=O)N2CCC[C@H]2[C@]2(O)O[C@](NC(=O)[C@@H]3C=C4c5cccc6[nH]c(Br)c(c56)C[C@H]4N(C)C3)(C(C)C)C(=O)N12` reads “inactive”; that for `CC(=O)c1ccc2c(c1)N(CCCN1CCC(CCO)CC1)c1ccccc1S2`, 29.8 µM (active).
For `CC1=CC[C@H](C(C)C)C=C1`, the Potency entry was “inactive”.
Still for that read-out and setting: the result for `Cc1ccc(C(C)OC(=O)C2(C)CCC(C(=O)O)C2(C)C)cc1` (configuration not stated) reads “inactive”; that for `CCC(Cl)CCC(Cl)C(Cl)CC(Cl)C(Cl)C(Cl)CCl` (configuration not stated), “inactive”; that for `c1ccc(C(O[C@H]2CCCN(CCc3ccc4c(c3)OCO4)C2)c2ccccc2)cc1`, “inactive”.
For the molecule `O=C(OCCCCCCOC(=O)c1ccccc1)c1ccccc1`, the Potency entry is “inactive”.
In the case of `Cc1nn(C)c(Oc2ccccc2)c1/C=N/OCc1ccc(C(=O)OC(C)(C)C)cc1`, the Potency entry is “inactive”.
In the case of `C#C[C@]1(O)CC[C@H]2[C@@H]3CCc4cc(OC5CCCC5)ccc4[C@H]3CC[C@@]21C`, the Potency is 26.6 µM (active).
`CCC(C)(C)CC`: the Potency result is “inactive”.
On the same count and under the same terms, the result for `CCCCC/C=C\C/C=C\CCCCCCCC(=O)NC(C)c1ccccc1` (configuration not stated) reads “inactive”; that for `COc1ccc(S(=O)(=O)N2C(=O)[C@@](c3ccccc3OC)(N3C[C@H](O)C[C@H]3C(=O)N(C)C)c3cc(Cl)ccc32)c(OC)c1`, “inactive”.
Same read-out and setting: the result for `C[N+](C)(C)CCOC(=O)CCC(=O)OCC[N+](C)(C)C` reads “inactive”; that for `CN(C)CCCN1c2ccccc2Sc2ccccc21`, 13.3 µM (active); that for `CCCCCCCCCCCCCCCCOS(=O)(=O)O`, “inactive”.
On to `Cc1cc(N)c2cc(NC(=O)Nc3ccc4nc(C)cc(N)c4c3)ccc2n1`, for which the Potency entry was “inactive”.
Same read-out and setting: the result for `O=C(Nc1ccc(S(=O)(=O)N2CCOCC2)cc1)c1cc(Cl)ccc1NS(=O)(=O)c1ccc(Cl)s1` reads 6.68 µM (active); that for `C/C=C(/C(=C/C)c1ccc(OC(C)=O)cc1)c1ccc(OC(C)=O)cc1`, “inactive”.
As to `O=C(c1ccc(F)cc1)C1CCN(CCn2c(=S)[nH]c3ccccc3c2=O)CC1`, the Potency result is “inactive”.
Consider `CCN(CC)c1ccc(C(=C2C=CC(=[N+](CC)CC)C=C2)c2cc(S(=O)(=O)O)ccc2S(=O)(=O)[O-])cc1`, for which the Potency result is “inactive”.
Still for that read-out and setting: the result for `CC(C)(CO)[N+](=O)[O-]` reads “inactive”.

The next assay addresses Bile acid receptor (Homo sapiens) (UniProt Q96RI1). Briefly: qHTS assay to identify small molecule agonists of the farnesoid-X-receptor (FXR) signaling pathway (AID 743220; active = well fitted activation curve with a large enough effect in the signal ratio in the repeat runs, not every such curve was filed as active; the % refers to the signal ratio). The conditions noted are these: HEK293T FXR-UAS-bla, beta-lactamase FRET ratio, 16 h; series mostly up to 62.6 µM. The method, boiled down: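 Beta-lactamase reporter under UAS control in GeneBLAzer FXR HEK 293T cells (5000/well) measured with LiveBLAzer FRET substrate after 2 h at room temperature. Compound exposure lasted 16 h at 37C.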
A general note: qHTS replaces the single test concentration by a dilution series.
Consider `COS(=O)(=O)C(F)(F)F`, for which the Potency entry was “inactive”.
As to `C=C1C(=C/C=C2\CCC[C@]3(C)[C@@H]([C@H](C)/C=C/[C@@H](O)C4CC4)CC[C@@H]23)C[C@@H](O)C[C@@H]1O`, the Potency result was “inactive”.
As for `CCC(Cl)CCC(Cl)C(Cl)CC(Cl)C(Cl)C(Cl)CCl` (configuration not stated), the Potency entry was “inactive”.
For `O=C(OCCCCCCOC(=O)c1ccccc1)c1ccccc1`, the Potency entry was “inactive”.
For `COc1cc2nc(N3CCN(C(=O)C4COc5ccccc5O4)CC3)nc(N)c2cc1OC` (configuration not stated), the Potency entry was “inactive”.
Same read-out and setting: for `Cc1nn(C)c(Oc2ccccc2)c1/C=N/OCc1ccc(C(=O)OC(C)(C)C)cc1` the value was “inactive”; for `C[C@H](CCC(=O)O)[C@H]1CC[C@H]2[C@@H]3CC[C@@H]4C[C@H](O)CC[C@]4(C)[C@H]3C[C@H](O)[C@]12C`, 49.1 µM (active).
On to `COc1ccc(-c2nc3ccc(C4=NNC(=O)CC4C)cc3[nH]2)cc1` (configuration not stated), for which the Potency result is “inactive”.
Same read-out and setting: for `CN(C)CCOC(c1ccccc1)c1ccc(Br)cc1` (configuration not stated) the value was “inactive”.
Same read-out and setting: the result for `CN(C)CCCN1c2ccccc2Sc2ccccc21` reads “inactive”; that for `CCCCCCCCCCCCCCCCOS(=O)(=O)O`, “inactive”; that for `Cc1cc(N)c2cc(NC(=O)Nc3ccc4nc(C)cc(N)c4c3)ccc2n1`, “inactive”.
Same read-out and setting: the result for `O=C(Nc1ccc(S(=O)(=O)N2CCOCC2)cc1)c1cc(Cl)ccc1NS(=O)(=O)c1ccc(Cl)s1` reads “inactive”; that for `O=C(O)C1(C(=O)Nc2ccc(Cl)cc2Cl)CC1`, “inactive”.
Regarding `CCN(CC)c1ccc(C(=C2C=CC(=[N+](CC)CC)C=C2)c2cc(S(=O)(=O)O)ccc2S(=O)(=O)[O-])cc1`, the Potency result is “inactive”.
